# Measured values reported in PubChem BioAssay (NCATS).
# Where “and” joins values, the source holds several entries; their conditions need not be identical. Equal values may be shown once. Records with an inconclusive call do not appear. Where a call stands in place of a potency, no number is given. Unmarked numbers belong to inactive results. Calls of active or inactive are those of the source. The call rests on the fitted dose curve; in most records, active means well fitted curve in the direction sought with a large enough effect; inconclusive means small, poorly fitted or top-dose-only effect, or another doubt; inactive means no such curve, though single readings can be large; an effect the other way counts as inactive or inconclusive. Numbered stars: 1 amine (or outer) side, 2 acyl side, 3 side chain; on linkers, the order of the positions; unused ones are H or OH. Square brackets hold non-standard residues; d marks the D form. Peptide text beside a SMILES is read from it. X3 = CC(CC(O[*:1])C(=O)[*:2])C(=O)O; NMeV = CN[CH](C(=O)O)C(C)C; NMeA = CN[CH](C)C(=O)O; βAla = NCCC(=O)O
# Experiments:
# [1] = biological target: Cellular tumor antigen p53 (Homo sapiens) (UniProt P04637); test: Primary qHTS for small molecule compounds that upregulate eGFP-tagged delta133p53alpha (in N-terminal) cells. (AID 2060322); conditions: NCI-H358 eGFP-delta133p53alpha fluorescence, 24 h; activation: stronger effect = higher value; further: nearly all actives have a fitted effect of over 75% in size; further: potency means the concentration at half of the fitted maximal effect; on activation: series mostly up to about 56 µM
# Chain of Cellular tumor antigen p53 (Homo sapiens) (P04637 whole entry, looked up): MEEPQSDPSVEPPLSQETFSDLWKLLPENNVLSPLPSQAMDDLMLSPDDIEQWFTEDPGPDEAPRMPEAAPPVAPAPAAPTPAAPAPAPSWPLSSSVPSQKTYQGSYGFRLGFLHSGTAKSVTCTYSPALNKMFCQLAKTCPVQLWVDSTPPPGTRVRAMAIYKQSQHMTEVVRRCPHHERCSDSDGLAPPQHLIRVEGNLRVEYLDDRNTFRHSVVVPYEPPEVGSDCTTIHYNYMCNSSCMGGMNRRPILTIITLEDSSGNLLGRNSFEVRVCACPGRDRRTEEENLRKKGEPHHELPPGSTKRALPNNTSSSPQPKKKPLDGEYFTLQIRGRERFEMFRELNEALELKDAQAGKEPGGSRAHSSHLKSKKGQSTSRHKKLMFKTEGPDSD
# How it was run: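 NCI-H358 cells pre-induced 24 h with 10 ng/ml doxycycline to express N-terminal eGFP-delta133p53alpha, then dosed 24 h at 37C without doxycycline; fixed, Hoechst-stained, GFP intensity by laser scanning cytometry, normalized to DMSO (0%) and 57.5 uM 5-azacytidine (100%).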
# [2] = biological target: Aldehyde dehydrogenase, mitochondrial (Homo sapiens) (UniProt P05091); test: qHTS for Inhibitors of the Aldehyde Dehydrogenase Family (ALDH2) Primary screen (AID 2061308); further: nearly all actives have a fitted effect of over 55% in size
# [3] = biological target: Retinaldehyde dehydrogenase 3 (Homo sapiens) (UniProt P47895); test: qHTS for Inhibitors of the Aldehyde Dehydrogenase Family (ALDH1A3) Primary screen (AID 2061315)
# [4] = BET inhibitor-based combinations targeting novel dependencies in MECOM-rearranged (r) AML: SET-2 cell line (AID 2202231); conditions: SET-2 AML cells viability, CellTiter-Glo luminescence, 48 h; viability: stronger effect = lower value, series mostly up to about 46 µM; further: nearly all actives have a fitted effect of over 35% in size
# How it was run: (§1)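 A 48 hr incubation preceded viability reading by CellTiter-Glo, with 15 min room-temperature development. Dose series had 11 points; normalization used DMSO and empty wells; AUC was computed and mean-centered per line as Z-AUC.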
# [5] = BET inhibitor-based combinations targeting novel dependencies in MECOM-rearranged (r) AML: MV-4-11 cell line (AID 2202233); further: potency means the concentration at half of the fitted maximal effect; nearly all actives have a fitted effect of over 45% in size
# How it was run: (§2)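 Each compound is tested in an 11-point concentration series against 500 seeded cells/well for 48 hr. The luminescent viability signal is normalized to DMSO and blank wells, then reduced to AUC and a cell-line-centred Z-AUC.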
# [6] = BET inhibitor-based combinations targeting novel dependencies in MECOM-rearranged (r) AML: HNT-34 cell line (AID 2202234); further: nearly all actives have a fitted effect of over 35% in size
# How it was run: as §2
# [7] = BET inhibitor-based combinations targeting novel dependencies in MECOM-rearranged (r) AML: UCSD-AML1 cell line (AID 2202235); further: series mostly up to about 46 µM; nearly all actives have a fitted effect of over 40% in size
# How it was run: as §2
# [8] = BET inhibitor-based combinations targeting novel dependencies in MECOM-rearranged (r) AML: AML-194 cell line (AID 2202237; further: nearly all actives have a fitted effect of over 40% in size)
# How it was run: as §1
smiles,measurement,setting,value
CC[C@@H](C)[C@H]1C(=O)O[C@H](C(C)C)C(=O)N(C)[C@@H](C(C)C)C(=O)O[C@H](C(C)C)C(=O)N(C)[C@@H](C(C)C)C(=O)O[C@H](C(C)C)C(=O)N1C,activation,[1],-17.6%
same,Potency,[2],inactive
same,Potency,[3],inactive
CCC(C)C1NC(=O)C2CCCN2C(=O)C(CC(C)C(=O)O)OC(=O)CCNC(=O)C(C)N(C)C(=O)C(C(C)C)N(C)C1=O (centres undefined) (cyclo([X3]PI[NMeV][NMeA][βAla]); configuration not given here),activation,[1],-10.7%
same,Potency,[2],inactive
same,Potency,[3],inactive
CC(C)(O)/C=C/C(=O)[C@](C)(O)[C@H]1[C@H](O)C[C@@]2(C)[C@@H]3CC=C4[C@@H](C[C@H](O)C(=O)C4(C)C)[C@]3(C)C(=O)C[C@]12C,Potency,[1],4.65 µM (active)
same,Potency,[2],inactive
same,Potency,[3],inactive
O=C1N[C@@H](Cc2ccccc2)CN2CCCC[C@@H]12,activation,[1],-9.16%
same,Potency,[2],inactive
same,Potency,[3],inactive
CC1=CC2OC3CC(O)[C@](C)([C@@]2(C)C(O)C1=O)[C@]31CO1 (some centres undefined),Potency,[1],21.3 µM (active)
same,Potency,[2],inactive
same,Potency,[3],inactive
C=CC(C)(C)c1[nH]c2cccc3c2c1C[C@@H]1[C@@H]3[C@@H](OC(C)=O)[C@H](C)CN1C,activation,[1],1.53%
same,Potency,[2],inactive
same,Potency,[3],inactive
CC[C@H]1CN2CC[C@H]1C[C@H]2[C@H](O)c1ccnc2ccc(OC)cc12,activation,[1],7.14%
same,Potency,[2],inactive
same,Potency,[3],inactive
CCOP(=O)(OCC)Oc1ccc2c(C)cc(=O)oc2c1,activation,[1],6.33%
same,Potency,[2],inactive
same,Potency,[3],inactive
CC(=O)O[C@@H]1[C@@H](O)[C@H]2O[C@@H]3C=C(C)[C@@H](O)C[C@]3(CO)[C@]1(C)[C@]21CO1,Potency,[1],1.48 µM (active)
same,Potency,[2],inactive
same,Potency,[3],inactive
CN(CC[C@H](N)CC(=O)N[C@H]1C=C[C@@H](n2ccc(N)nc2=O)O[C@@H]1C(=O)O)C(=N)N,activation,[1],7.14%
same,"activity change, negative = inhibition",[2],-3.48% [at 11.2 µM]
same,"activity change, negative = inhibition",[3],7.62% [at 11.2 µM]
CC(=O)C1CCC2C3CCC4C[C@@H](O)CCC4(C)C3CCC12C (some centres undefined),activation,[1],-2.33%
same,Potency,[2],inactive
same,Potency,[3],inactive
CO[C@H]1C[C@H](O[C@H]2CC[C@]3(C=O)[C@H]4CC[C@]5(C)[C@@H](C6=CC(=O)OC6)CC[C@]5(O)[C@@H]4CC[C@]3(O)C2)O[C@H](C)[C@H]1O,activation,[1],-29.8%
same,Potency,[2],inactive
same,Potency,[3],inactive
C[C@]12CCC(=O)C=C1CC[C@@H]1[C@@H]2[C@@H](O)C[C@]2(C)C(=O)CC[C@@H]12,activation,[1],11%
same,Potency,[2],inactive
same,Potency,[3],inactive
CC(C)(C)c1cc(C(C)(C)C)c2c(c1)C(O)(C(F)(F)F)C(=O)O2 (centres undefined),activation,[1],23.2%
same,Potency,[2],inactive
same,Potency,[3],inactive
CN1CCCC1CCOC(c1cc2nccc(C(=O)O)c2[nH]1)c1ccccc1Cl (centres undefined),activation,[1],4.33%
same,Potency,[2],inactive
same,Potency,[3],inactive
O=C1C[C@@H]2OCC=C3CN4CC[C@]56c7ccccc7N1[C@H]5[C@H]2[C@H]3C[C@H]46,activation,[1],-3.57%
same,Potency,[2],inactive
same,Potency,[3],inactive
C[C@@]12C[C@@H](c3ccoc3)OC(=O)C1CC[C@]1(C)[C@H]2[C@H]2C=C[C@]1(O)C(=O)O2 (some centres undefined),activation,[1],-2.29%
same,Potency,[2],inactive
same,Potency,[3],inactive
CC1C/C=C/C(O)C(O)CC/C=C/c2cc(O)cc(O)c2C(=O)O1 (centres undefined),activation,[1],-10.7%
same,Potency,[2],inactive
same,Potency,[3],inactive
O=C(NCC1CCOCC1)c1cnc(Nc2ccc(Cl)cc2Cl)nc1C(F)(F)F,activation,[1],-5.35% and 9.55%
same,Potency,[2],inactive
same,Potency,[3],inactive
same,viability,[4],97.9%
same,Potency,[5],14.8 µM (active)
same,Potency,[6],inactive
same,Potency,[7],inactive
COc1ccc(N(C(=O)Oc2c(C)cccc2C)c2ccnc(Nc3ccc(N4CCN(C)CC4)cc3)n2)c(OC)c1,activation,[1],-14.2%
same,Potency,[2],inactive
same,Potency,[3],inactive
same,viability,[4],117%
same,Potency,[7],inactive
same,Potency,[8],inactive
C/C=C(\C)C(=O)OC1C2C3(C)CCC(OC4CC(OC)C(OC5OC(C)C(O)C(OC)C5O)C(C)O4)CC3CCC23OC32CCC(C(C)=O)C2(C)C1OC(=O)/C(C)=C/C (centres undefined),activation,[1],12.5%
same,Potency,[2],inactive
same,Potency,[3],inactive
O=C(O)CCCCCCNC1c2ccccc2CCc2ccccc21,activation,[1],5.67%
same,Potency,[2],inactive
same,Potency,[3],inactive
C[C@@H]1CCC2[C@@H](C)C(=O)OC3O[C@@]4(C)CCC1[C@]32OO4 (some centres undefined),activation,[1],37.5%
same,Potency,[2],inactive
same,Potency,[3],inactive
Cc1ccccc1-n1c(Cn2cnc3c(N)ncnc32)nc2cccc(C)c2c1=O,activation,[1],46.4% and -16.1%
same,Potency,[2],inactive
same,Potency,[3],inactive
same,viability,[4],110%
same,Potency,[5],1.48 µM (active)
same,Potency,[6],inactive
same,Potency,[7],inactive
same,Potency,[8],inactive
